Among all 5,500 compounds or so, about 2,000 (36%) were called active. Not shown: some 18% with an inconclusive outcome. Cut-off read from the data, not from the text of the source: active = normalized growth mostly below about 0.91 (no sharp cut-off); inconclusive = no clear call, values can overlap the other calls; inactive = mostly above about 0.92. Some of the results follow.
Assay: chemical genetic growth profiling, strain panel (AID 1159580);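 note: tested at 20 µM; growth read once vehicle control cultures reached saturation at 30 °C; 1 = growth at the plate median or of vehicle wells; lower values mean less growth of the strain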
Settings: S. cerevisiae deletion strains, growth OD
[1] = locus YAL013W, strain DEP1, stronger effect = lower value
[2] = locus YAL040C, strain CLN3, stronger effect = lower value
[3] = locus YCL061C, strain MRC1 (second series), stronger effect = lower value
[4] = locus YDR363W, strain ESC2, stronger effect = lower value
[5] = locus YER002W, strain NOP16, stronger effect = lower value
[6] = locus YGR078C, strain PAC10, stronger effect = lower value
[7] = locus YMR263W, strain SAP30, stronger effect = lower value
[8] = locus YMR307W, strain GAS1, stronger effect = lower value
[9] = locus YNL175C, strain NOP13, stronger effect = lower value
[10] = locus YNL197C, strain WHI3, stronger effect = lower value
[11] = locus YNL224C, strain SQS1, stronger effect = lower value
[12] = locus YOR083W, strain WHI5 (second series), stronger effect = lower value

Measured: normalized growth

Cc1ccccc1N1CCN(S(=O)(=O)C[C@]23CCC(CC2NC(=O)[C@@H](N)CCS(C)(=O)=O)C3(C)C)CC1 (stereo partly specified)
inactive: [1] 0.995 | [2] 1.01 | [3] 1 | [4] 1 | [5] 1.04 | [6] 0.999 | locus YGR229C, strain SMI1, stronger effect = lower value 1 | [7] 0.995 | [8] 0.99 | [9] 1.01 | [10] 1.01 | [11] 1.01 | locus YNL322C, strain KRE1, stronger effect = lower value 0.99 | [12] 1.04

CCCN(CCC)C1Cc2cc(OC)c(OC)cc2C1
inactive: [1] 0.961 | [2] 1.05 | [3] 0.988 | [4] 0.974 | [5] 1.04 | [7] 0.985 | [8] 0.995 | [9] 1.02 | [10] 0.983 | [11] 0.994 | [12] 0.995

Clc1ccc(C(Cn2ccnc2)OCc2ccsc2Cl)c(Cl)c1 (stereo unspecified)
active: locus YAL021C, strain ccr4, stronger effect = lower value 0.0615 | locus YAL026C, strain drs2, stronger effect = lower value 0.0595 | locus YAL030W, strain snc1, stronger effect = lower value 0.058 | locus YBL061C, strain skt5, stronger effect = lower value 0.0605 | locus YBR009C, strain hhf1, stronger effect = lower value 0.0623 | locus YBR023C, strain chs3, stronger effect = lower value 0.0625 | locus YBR171W, strain sec66, stronger effect = lower value 0.077 | locus YBR231C, strain swc5, stronger effect = lower value 0.0613 | locus YBR279W, strain paf1, stronger effect = lower value 0.0605 | locus YCL011C, strain gbp2, stronger effect = lower value 0.0554 | locus YCL016C, strain dcc1, stronger effect = lower value 0.0612 | locus YCL061C, strain MRC1, stronger effect = lower value 0.0623 | locus YCL069W, strain vba3, stronger effect = lower value 0.0601 | locus YCR088W, strain abp1, stronger effect = lower value 0.0619 | locus YDL005C, strain med2, stronger effect = lower value 0.0727 | locus YDL040C, strain nat1, stronger effect = lower value 0.0591 | locus YDR001C, strain nth1, stronger effect = lower value 0.0593 | locus YDR069C, strain doa4, stronger effect = lower value 0.0605 | locus YDR137W, strain rgp1, stronger effect = lower value 0.0897 | locus YDR159W, strain sac3, stronger effect = lower value 0.0897 | locus YDR195W, strain ref2 0.109 | locus YDR297W, strain sur2, stronger effect = lower value 0.0576 | locus YDR334W, strain swr1, stronger effect = lower value 0.0622 | locus YDR335W, strain msn5, stronger effect = lower value 0.0604 | locus YDR392W, strain spt3, stronger effect = lower value 0.0929 | locus YEL003W, strain gim4, stronger effect = lower value 0.0528 | locus YEL037C, strain rad23, stronger effect = lower value 0.0589 | locus YEL061C, strain CIN8 (second series), stronger effect = lower value 0.0607 | locus YER015W, strain faa2, stronger effect = lower value 0.0602 | locus YER016W, strain bim1, stronger effect = lower value 0.0611 | locus YER111C, strain swi4, stronger effect = lower value 0.0729 | locus YER155C, strain BEM2 (second series), stronger effect = lower value 0.0863 | locus YFR010W, strain ubp6, stronger effect = lower value 0.0638 | locus YGL167C, strain pmr1, stronger effect = lower value 0.0775 | locus YGL173C, strain kem1, stronger effect = lower value 0.0679 | locus YGL227W, strain vid30, stronger effect = lower value 0.0627 | locus YGL240W, strain doc1, stronger effect = lower value 0.0751 | locus YGL253W, strain hxk2, stronger effect = lower value 0.0532 | locus YHR013C, strain ard1, stronger effect = lower value 0.116 | locus YHR027C, strain rpn1, stronger effect = lower value 0.0631 | locus YHR030C, strain SLT2, stronger effect = lower value 0.1 | locus YHR079C, strain IRE1, stronger effect = lower value 0.111 | locus YHR142W, strain chs7, stronger effect = lower value 0.0682 | locus YJL092W, strain hpr5, stronger effect = lower value 0.058 | locus YJL095W, strain BCK1 (second series), stronger effect = lower value 0.0564 | locus YJL095W, strain BCK1, stronger effect = lower value 0.131 | locus YJL115W, strain asf1, stronger effect = lower value 0.0715 | locus YJL129C, strain trk1, stronger effect = lower value 0.0844 | locus YJL154C, strain vps35, stronger effect = lower value 0.0606 | locus YJL164C, strain tpk1, stronger effect = lower value 0.0589 | locus YJL166W, strain qcr8, stronger effect = lower value 0.0614 | locus YJL187C, strain SWE1, stronger effect = lower value 0.058 | locus YJR066W, strain TOR1, stronger effect = lower value -0.00364 | locus YKL160W, strain elf1, stronger effect = lower value 0.0664 | locus YKR026C, strain gcn3, stronger effect = lower value 0.0641 | locus YKR091W, strain srl3, stronger effect = lower value 0.0588 | locus YLL001W, strain dnm1, stronger effect = lower value 0.0592 | locus YLL026W, stronger effect = lower value 0.0585 | locus YLL041C, strain sdh2, stronger effect = lower value 0.0592 | locus YLR027C, strain aat2, stronger effect = lower value 0.0566 | locus YLR113W, strain HOG1, stronger effect = lower value 0.175 | locus YLR221C, strain rsa3, stronger effect = lower value 0.0562 | locus YLR258W, strain gsy2, stronger effect = lower value 0.0592 | locus YLR262C, strain YPT6 (second series), stronger effect = lower value 0.0854 | locus YLR320W, strain mms22, stronger effect = lower value 0.083 | locus YLR342W, strain FKS1, stronger effect = lower value 0.063 | locus YLR357W, strain rsc2, stronger effect = lower value 0.114 | locus YLR370C, strain arc18, stronger effect = lower value 0.0594 | locus YLR384C, strain iki3, stronger effect = lower value 0.0608 | locus YML120C, strain ndi1, stronger effect = lower value 0.0591 | locus YMR058W, strain fet3, stronger effect = lower value 0.0582 | locus YMR125W, strain sto1, stronger effect = lower value 0.0724 | locus YMR129W, stronger effect = lower value 0.057 | locus YMR205C, strain PFK2, stronger effect = lower value 0.0885 | locus YMR231W, strain pep5, stronger effect = lower value 0.0835 | locus YNL071W, strain lat1, stronger effect = lower value 0.0601 | locus YNL183C, strain NPR1, stronger effect = lower value -4.4e-05 | locus YNL209W, strain ssb2, stronger effect = lower value 0.0596 | locus YNL248C, strain rpa49, stronger effect = lower value 0.0715 | locus YNL322C, strain KRE1 (second series), stronger effect = lower value 0.0708 | locus YNR049C, strain mso1, stronger effect = lower value 0.0574 | locus YOR001W, strain rrp6, stronger effect = lower value 0.0652 | locus YOR070C, strain gyp1, stronger effect = lower value 0.0829 | locus YOR080W, strain dia2, stronger effect = lower value 0.0656 | locus YOR083W, strain WHI5, stronger effect = lower value 0.0618 | locus YOR106W, strain vam3, stronger effect = lower value 0.0631 | locus YOR231W, strain MKK1, stronger effect = lower value 0.107 | locus YOR265W, strain rbl2, stronger effect = lower value 0.0575 | locus YOR270C, strain vph1, stronger effect = lower value 0.0903 | locus YOR290C, strain snf2, stronger effect = lower value 0.074 | locus YPL051W, strain arl3, stronger effect = lower value 0.0604 | locus YPL078C, strain atp4, stronger effect = lower value 0.0629 | locus YPL106C, strain sse1, stronger effect = lower value 0.0945 | locus YPL240C, strain hsp82, stronger effect = lower value 0.0568 | locus YPL256C, strain CLN2, stronger effect = lower value 0.133

Clc1ccc(C(c2ccc(Cl)cc2)n2cc[n+](CC(OCc3ccc(Cl)cc3Cl)c3ccc(Cl)cc3Cl)c2)cc1 (stereo unspecified)
active: [2] 0.071 | [3] 0.0506 | [4] 0.0687 | [6] 0.0555 | locus YJR075W, strain HOC1, stronger effect = lower value 0.0686 | [8] 0.0652 | [9] 0.0668 | [10] 0.0718 | [11] 0.0691 | [12] 0.0706
inactive: [5] 1.01
